The entries come from a sample that favours hits as a whole.
Pf apPOL inh: Pf-apPOL inhibitors, biochemical, fluorescence; actives 0.25% (n = 210,000); AID 1794808, 2022; Recombinant Pf-apPOL, molecular beacon fluorescence, 1.5 h; Plasmodium falciparum apicoplast DNA polymerase (apPOL); inhibition, % at 10 µM
mHTT-CaM PPI inh: mutant huntingtin-calmodulin interaction inhibitors – biochemical, AlphaScreen, primary screen | P42858 | AlphaScreen His-mHTT/GST-CaM binding, luminescence | inhibition, % at 15 µM | actives 3.6% (n = 190,000) | AID 1671202, 2021;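 further: 0% = both proteins with DMSO and 100% = one protein alone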
* marks the source's active call; other numbers are inactive results; i = inactive; . = not tested or not shown; ! = repeats disagree. No stated cut-off is given here; in the data, active means inhibition above about 50%; inactive means the rest.

SMILES	Pf apPOL inh	mHTT-CaM PPI inh
CCOc1cc2c(c([N+](=O)[O-])c1)NC(c1ccc([N+](=O)[O-])cc1)C1CC=CC21 (centres undefined)	1	50*
CCOC(=O)C1CCCCN1S(=O)(=O)c1ccc2[nH]c3c(c2c1)CCCC3 (centres undefined)	4	62*
CCn1c(C2CCN(Cc3ccc(F)cc3)C2)nc2cccnc21 (centres undefined)	-8	12
O=C1[C@H](Cc2ccccc2)NC/C=C\C[C@@H](c2ccc(Cl)cc2)N1Cc1ccc(Cl)cc1	1	99*
Cc1cc(F)ccc1N1C=C(C#N)S(=O)(=O)c2ccccc21	1	-2
O=C(c1cccs1)N1CCN(C(=O)C2CCCCC2)CC1	-8	.
CC1=C(C)/C(=N/OC(=O)c2ccccc2)C=C(Br)C1=O	7	i
CCc1ccc(CN2CCC(C(=O)NCc3ccco3)CC2)cc1	1	8
CC(=O)N1CCC2(CC1)N=C(c1ccccc1)CC(c1cc(Cl)ccc1O)N2 (centres undefined)	1	65*
O=[N+]([O-])c1ccc(N2CCN(c3ccccc3)CC2)c2ncccc12	-8	15
O=C(CN1C(=O)C(c2ccccc2)=NC12CCCCC2)Nc1ccc(F)c(F)c1	-12	100*
CCc1ccc(C2C(C#N)=C(SCC(=O)c3ccc([N+](=O)[O-])cc3)NC(C)=C2C(C)=O)cc1 (centres undefined)	2	60*
O=[N+]([O-])c1ccc(-c2nc(NCc3ccco3)c3ccccc3n2)cc1	-3	16
O=C(Nc1cccc(Cl)c1)C1CCCN(C(=O)Cc2cccc3ccccc23)C1 (centres undefined)	-7	5
COc1ccc(CNS(=O)(=O)c2ccc(F)c(C(=O)Nc3cccc(F)c3)c2)cc1	-2	-2
COc1cc(C(=O)N2N=C(c3ccccc3)CC2c2ccc(N(C)C)cc2)cc(OC)c1OC (centres undefined)	-1	97*
COCCn1cc2c3c(cccc31)CN(C(=O)c1ccc(F)c(Cl)c1)CC2	-5	29
COc1ccc(C(Nc2cccc(C)n2)c2ccc3cccnc3c2O)cc1 (centres undefined)	3	100*
O=C(C1=C(O)C(=O)N(Cc2cccnc2)C1c1ccc(Cl)c(Cl)c1)c1cccs1 (centres undefined)	0	23
COc1ccc(/C=C2\CCC(C3CCCC3)C2=O)cc1 (centres undefined)	-2	-19
O=C(c1ccc(F)cc1)N1CCCC2(CC(c3ccncc3)=CO2)C1 (centres undefined)	-5	-13
O=C(c1ccc(Cl)cc1)N(c1ccc(Cl)cc1)C1C=CS(=O)(=O)C1 (centres undefined)	0	1
CCC(C)NC(=O)c1cnn2c(C)c(Cc3ccc(F)cc3)c(C)nc12 (centres undefined)	-6	-14
O=[N+]([O-])c1cc(Br)c2nsnc2c1N1CCCCC1	-8	77*!
Cc1ccc(N(C)C(=O)C2CCCN(c3ncnc4c3nc3n4CCCCC3)C2)cc1C (centres undefined)	4	39
SMILES	Pf apPOL inh	mHTT-CaM PPI inh
CNC(=O)c1ccc2c(c1)N(C(=O)c1ccc(OC)cc1)CC2	-1	100*
COc1ccccc1/C=C1\SC(=O)N(c2ccc(Cl)cc2)C1=O	-3	2
O=C(CN1CCC2(CC1)N=C(c1cccc(F)c1)C(=O)N2)Nc1ccc(Cl)cc1	3	17
O=C(CN1CCN(C(=O)c2ccccc2F)CC1)Nc1ccccc1F	-3	-3
CCN1CCC2(CC1)N=C(c1ccc(F)cc1)CC(c1cc(Cl)ccc1O)N2 (centres undefined)	3	28
COc1ccccc1-c1noc(C2CCCN2C(=O)Nc2ccc(C)cc2)n1 (centres undefined)	1	7
O=C(Nc1ccc2ncnc(N3CCCCC3)c2c1)c1cccc(F)c1	-1	1
CN(/N=C/c1ccc(Cl)cc1)C1=NS(=O)(=O)c2ccccc21	.	i
COc1ccc(C(=O)C=Cc2ccc(OC)c(OC)c2)c(O)c1	-3	50*
O=C(c1ccc(F)c(Cl)c1)N1CCC(n2c(-c3ccco3)nc3cccnc32)C1 (centres undefined)	-3	98*
Cc1cccc(NC(c2ccncc2)c2ccc3cccnc3c2O)n1 (centres undefined)	2	100*
C=CCSc1nnc2c(n1)OC(c1ccc(OC)cc1)N(C(C)=O)c1ccccc1-2 (centres undefined)	2	37
COc1ccccc1C(Nc1cc(C)ccn1)c1ccc2cccnc2c1O (centres undefined)	-8	99*
Cc1cc2cc(CNC(=O)c3ccccc3[N+](=O)[O-])ccc2n1C	-13	25
CCN(C)C(=O)c1ccccc1N1CCC(NC(=O)Nc2ccc(C)cc2)CC1	-6	10
O=C1CCC[C@H]2C[C@H](NCCc3ccncc3)CC[C@]23CCCN13	-8	77*
NS(=O)(=O)c1ccc2[nH]c3c(c2c1)CCCC3	-10	3
Clc1cccc(-c2cn3ccccc3n2)c1	0	4
CC1(C)CC(=O)C2=C(C1)OC(N)=C(C#N)C2c1ccc(F)cc1 (centres undefined)	-6	4
